According to PubChem BioAssay AID493170 (National Center for Advancing Translational Sciences (NCATS), 2011):
Records with an inconclusive call do not appear. Where a call stands in place of a potency, no number is given. The source made the active and inactive calls. Calls come from the whole dose curve; as a rule, active = well fitted inhibition curve with a large enough effect; inconclusive = small, poorly fitted or top-dose-only effect, or effect the other way; inactive = flat fitted curve, though single readings scatter.

Target: Ubiquitin carboxyl-terminal hydrolase 2 (Homo sapiens) (UniProt O75604)
Assay: Ub-rhodamine 110 based assay for inhibitors Ubiquitin-specific Protease USP2a; note: nearly all actives have a fitted effect of over 50% in size
Details: USP2a Ub-rhodamine110 cleavage, fluorescence; series mostly up to 38.3 µM
In short: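 Kinetic fluorescence (485/531 nm) read each minute over 7 min after adding Ub-Rhod110 (150 nM final) to USP2a (5 nM final). The enzyme had 30 min RT exposure to compounds beforehand in Tris pH 8.0 buffer with CaCl2, CHAPS and beta-ME.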
Potency is the fitted concentration of half-maximal effect.

Chain of Ubiquitin carboxyl-terminal hydrolase 2 (Homo sapiens) (O75604 whole entry, looked up): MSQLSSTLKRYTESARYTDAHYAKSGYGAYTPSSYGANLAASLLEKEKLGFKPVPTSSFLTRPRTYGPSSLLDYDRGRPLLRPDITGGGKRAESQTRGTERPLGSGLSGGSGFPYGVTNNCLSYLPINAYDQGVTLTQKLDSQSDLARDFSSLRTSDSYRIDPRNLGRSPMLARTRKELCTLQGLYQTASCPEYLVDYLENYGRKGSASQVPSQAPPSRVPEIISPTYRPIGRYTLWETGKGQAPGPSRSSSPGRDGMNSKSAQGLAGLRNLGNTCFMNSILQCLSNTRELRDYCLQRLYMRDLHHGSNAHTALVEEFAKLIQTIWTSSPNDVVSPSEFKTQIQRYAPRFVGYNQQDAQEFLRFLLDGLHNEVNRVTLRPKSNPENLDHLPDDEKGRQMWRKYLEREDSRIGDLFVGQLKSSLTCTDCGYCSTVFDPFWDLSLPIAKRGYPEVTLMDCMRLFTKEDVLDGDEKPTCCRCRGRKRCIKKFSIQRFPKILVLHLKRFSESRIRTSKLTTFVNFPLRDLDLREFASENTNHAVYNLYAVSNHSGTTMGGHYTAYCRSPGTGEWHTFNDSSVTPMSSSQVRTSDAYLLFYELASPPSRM

Row | Compound | Potency
1 | CCOc1ccc(NC(=O)CSc2nnc(Cn3c(=O)sc4ccccc43)n2C)cc1 | inactive
2 | c1ccc(Nc2c3c(nc4ncnn24)CCC3)cc1 | inactive
3 | O=C(Nc1ccccc1)Nc1snnc1C(=O)Nc1cccc(O)c1 | 10 µM (active)
4 | COC(=O)C1CCN(C(=O)c2cc(-c3ccco3)nc3ccccc23)CC1 | 3.55 µM (active)
5 | O=C(NCCC1=CCCCC1)C1CCCN(S(=O)(=O)c2cnc[nH]2)C1 (centres undefined) | inactive
6 | CC(C)Cn1c(SCC(N)=O)nnc1-c1cccc(S(=O)(=O)N2CCOCC2)c1 | inactive
7 | CCC(C)NC(=O)C1CN(S(=O)(=O)c2ccccc2)CCN1S(=O)(=O)c1ccccc1 (centres undefined) | inactive
8 | Cc1ccc(C(=O)N(C)CC(=O)Nc2cccc(C)c2C)o1 | inactive
9 | COCCCNC(=O)C1CCN(c2nc(C)cc(C)n2)CC1 | inactive
10 | O=C1c2ccccc2CCC12N=NCC2c1ccc(Br)cc1 (centres undefined) | inactive
11 | CCn1c(=O)c(C(=O)Nc2ccccc2S(N)(=O)=O)c(O)c2ccccc21 | 5.62 µM (active)
12 | Nc1ccc(C2=Nc3cccc4cccc(c34)N2)cc1 | 12.6 µM (active)
13 | CC1(C)Cc2c(C#N)c(N3CCN(C(=O)c4ccco4)CC3)nc(-c3ccco3)c2CS1 | 8.91 µM (active)
14 | CC(C)n1nc(C(=O)Nc2ccccc2N2CCOCC2)c2ccccc2c1=O | inactive
15 | O=C(CC(C(=O)O)C1CCCO1)NCCc1ccc2c(c1)OCO2 (centres undefined) | inactive
16 | Cc1nc(N(C)C)c2sc(=S)n(C)c2n1 | inactive
17 | Cc1ccc(C(=O)N/C(=C/c2cccs2)C(=O)NCc2ccco2)cc1 | inactive
18 | O=C(CCc1nc(-c2ccccc2F)no1)NC1CCCCCC1 | inactive
19 | O=C1S/C(=C\C=C\c2ccco2)C(=O)N1c1ccc(O)cc1 | 8.91 µM (active)
20 | Cc1noc(C)c1NC(=O)Nc1ccc2c(c1)C(=O)N([C@H](C)CO)C[C@H](C)[C@@H](CN(C)S(=O)(=O)c1ccccc1)O2 | inactive

Row | Compound | Potency
21 | COCCn1nnnc1CN(CCc1ccccc1)Cc1cc2ccc(C)cc2[nH]c1=O | inactive
22 | O=C(CN1C(=O)/C(=C2\SC(=S)N(CCS(=O)(=O)O)C2=O)c2ccccc21)Nc1cccc(Br)c1 | 5.62 µM (active)
23 | NS(=O)(=O)c1ccc(N=Nc2c(O)c(C(=O)O)cc3ccccc23)cc1 | 5.62 µM (active)
24 | Cc1cc(-c2nnc3n2N=C(c2ccc(-c4ccccc4)cc2)CS3)n[nH]1 | 11.2 µM (active)
25 | Cc1ccc(C)n1-c1cc(S(=O)(=O)N2CCOCC2)ccc1N1CCCC1 | inactive
26 | O=C(COC(=O)c1ccc(NS(=O)(=O)c2cccs2)cc1)Nc1nc2c(F)c(F)c(F)cc2s1 | 3.55 µM (active)
27 | CCC(C(=O)NCc1ccccc1OC)n1nc(C)n2c(cc3occc32)c1=O (centres undefined) | inactive
28 | Cc1cc(Cl)ccc1NC(=S)NCCCN1CCCC1=O | inactive
29 | Cc1ccc2oc(=O)c3cnn(CC(=O)NCCCOC(C)C)c3c2c1 | inactive
30 | COC(=O)c1nnn(-c2nonc2N)c1CSc1ccccn1 | inactive
31 | CCOC(=O)N1CCN(C(=O)CN(c2cccc(C)c2)S(=O)(=O)c2ccccc2)CC1 | inactive
32 | C[C@@H]1CN([C@@H](C)CO)C(=O)c2cc(NC(=O)CCC(F)(F)F)ccc2O[C@H]1CN(C)S(=O)(=O)c1ccc(Cl)cc1 | inactive
33 | O=C(CSc1ncn[nH]1)Nc1ccc(Br)cc1F | inactive
34 | COc1cccc(N2C(=O)C3CCCN3C2c2ccc(N(C)C)cc2)c1 (centres undefined) | inactive
35 | Cc1cc(C(=O)Nc2ccccc2N2CCOCC2)c2ccccc2n1 | inactive
36 | COc1ccc(Cc2nnc(NC(=O)Cc3cccs3)s2)cc1 | 1.41 µM (active)
37 | CCOc1ccc(C(=O)c2ccc(OCC)c(N)c2)cc1N | inactive
38 | Cc1ccc(N(CC(=O)Nc2ccc(S(=O)(=O)N3CCOCC3)cc2)S(C)(=O)=O)cc1C | inactive
39 | O=C(N/C(=C/c1cccnc1)C(=O)N1CCOCC1)c1ccco1 | inactive
